{
  "source": "PubChem BioAssay (NCATS)",
  "key": {"[1]": {"experiment": "Cell Viability - LYMP2-023 (AID 975);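 note: series mostly up to about 92 µM; plate controls were DMSO only for no effect and 92 µM tetraoctylammonium bromide control for full effect; nearly all actives have a fitted effect of over 55% in size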", "method_in_brief": "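In this qHTS, ATP-based luciferase luminescence (CellTiter-Glo) is quantified in human lymphoblastoid cells after 24 hr compound treatment at 37 C; tetraoctylammonium bromide serves as positive control. Concentration-response curves are Hill-fitted to give AC50.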"}, "[2]": {"experiment": "Cell Viability - LYMP2-025 (AID 976);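 note: series mostly up to about 92 µM; plate controls were DMSO only for no effect and tetraoctylammonium bromide control for full effect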", "method_in_brief": "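Luminescent ATP readout after 24 hr treatment of a human lymphoblastoid line (LYMP2-025, 2500 cells/well, 37 C). Reagent developed 30 min at room temperature; AC50 fitted with the Hill equation.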"}, "[3]": {"experiment": "Cell Viability - LYMP2-002 (AID 977);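 note: series mostly up to about 92 µM; plate controls were DMSO only for no effect and 92 µM tetraoctylammonium bromide for full effect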", "method_in_brief": "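Human lymphoblastoid cells, 2500/well, complete medium; 5 h 37 C settle; compound 24 h 37 C; CellTiter-Glo, 30 min RT; luminescence. Decrease in ATP = cytotoxicity; AC50 via Hill equation.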"}, "[4]": {"experiment": "Cell Viability - LYMP2-006 (AID 978); note: series mostly up to about 92 µM; % is set by controls: 0 for no effect and ±100 for the full control effect; nearly all actives have a fitted effect of over 60% in size", "method_in_brief": "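Human lymphoblastoid cells (LYMP2-006), 2500/well in complete medium, were treated with compound for 24 hr at 37 C. Cellular ATP was read by CellTiter-Glo luminescence after 30 min, and AC50 values came from Hill-equation fits of concentration-response data.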"}, "[5]": {"experiment": "Cell Viability - LYMP2-007 (AID 979);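 note: cells exposed to compound for 24 h before reading; 0% = DMSO only and the negative end = 92 µM tetraoctylammonium bromide; nearly all actives have a fitted effect of over 60% in size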", "method_in_brief": "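Measured via luciferase-based ATP quantitation: lymphoblastoid cells, 24 hr compound exposure at 37 C, AC50 from Hill fits.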"}, "[6]": {"experiment": "Cell Viability - LYMP2-008 (AID 980); note: % is set by controls: 0 for no effect and ±100 for the full control effect; nearly all actives have a fitted effect of over 60% in size", "method_in_brief": "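Measured: ATP-dependent luminescence, proportional to viable cell number, in human lymphoblastoid cells treated 24 hr with compound in complete culture medium. Values are AC50s from Hill-equation modelling of qHTS titrations.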"}, "[7]": {"experiment": "Cell Viability - LYMP2-010 (AID 981); note: % is set by controls: 0 for no effect and ±100 for the full control effect; nearly all actives have a fitted effect of over 55% in size", "method_in_brief": "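This 24 hr viability screen uses LYMP2-010 lymphoblastoid cells, quantifies ATP via luciferase luminescence, and derives AC50 from Hill fits of qHTS concentration-response data.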"}, "[8]": {"experiment": "Cell Viability - LYMP2-012 (AID 982);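 note: cellular ATP by luciferase luminescence where a drop means cytotoxicity; cells exposed to compound for one day before reading; 0% = DMSO only and full loss = 92 µM tetraoctylammonium bromide; nearly all actives have a fitted effect of over 55% in size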"}, "[9]": {"experiment": "Cell Viability - LYMP2-014 (AID 983);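 note: series mostly up to about 92 µM; plate controls were DMSO only for no effect and 92 µM tetraoctylammonium bromide for full effect; nearly all actives have a fitted effect of over 50% in size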", "method_in_brief": "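Quantitative HTS in lymphoblastoid cells: 24 hr compound exposure, then CellTiter-Glo ATP luminescence. Positive control was tetraoctylammonium bromide, 6.4pM to 92 uM.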"}, "[10]": {"experiment": "Cell Viability - LYMP2-016 (AID 984); note: % is set by controls: 0 for no effect and ±100 for the full control effect; nearly all actives have a fitted effect of over 55% in size", "method_in_brief": "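Human lymphoblastoid LYMP2-016 cells, 2500 per well, treated with compounds for 24 h at 37 C. Viability read as intracellular ATP by CellTiter-Glo luminescence after 30 min at room temperature; AC50 from Hill fits of concentration-response.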"}, "[11]": {"experiment": "Cell Viability - LYMP2-018 (AID 985);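 note: plate controls were DMSO only for no effect and tetraoctylammonium bromide at 92 µM for full effect; nearly all actives have a fitted effect of over 50% in size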", "method_in_brief": "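In this qHTS viability assay, cells are treated for 24 hr and cellular ATP is quantified by luciferase-based luminescence, with tetraoctylammonium bromide as positive control.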"}, "[12]": {"experiment": "Cell Viability - LYMP2-020 (AID 986)", "method_in_brief": "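Cells at 2500 per well receive a 24 hr compound exposure at 37 C. Viability is measured as ATP-dependent luciferase luminescence, with AC50 modeled from qHTS concentration-response curves.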"}, "[13]": {"experiment": "Cell Viability - LYMP2-022 (AID 987)", "method_in_brief": "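In this qHTS cytotoxicity screen, compound titrations were incubated 24 hr at 37 C with human lymphoblastoid cells in complete medium. Luciferase-based ATP luminescence provided the viability signal.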"}, "[14]": {"experiment": "Cell Viability - LYMP2-024 (AID 988);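 note: plate controls were DMSO only for no effect and 92 µM tetraoctylammonium bromide for full effect; nearly all actives have a fitted effect of over 60% in size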", "method_in_brief": "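Cells at 2500 per well received compound for 24 hr after a 5 hr settling period. Viability was scored by CellTiter-Glo luminescence, with AC50 from Hill fits.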"}, "[15]": {"experiment": "Cell Viability - LYMP2-026 (AID 989); note: % is set by controls: 0 for no effect and ±100 for the full control effect; nearly all actives have a fitted effect of over 50% in size", "method_in_brief": "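Acute toxicity screen in complete culture medium, with 24 hr compound exposure at 37 C. Viability read as cellular ATP via luciferase reaction, with tetraoctylammonium bromide (6.4pM to 92 uM) as positive control.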"}, "[16]": {"experiment": "Cell Viability - LYMP1-002 - Assay at 24 hr (AID 993); note: % is set by controls: 0 for no effect and ±100 for the full control effect", "method_in_brief": "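Viability was judged from intracellular ATP using a luciferase read-out, following a 24-hour compound incubation at 37 C of lymphoblastoid cells seeded at 2500 per well. Concentration-response data were fitted to the Hill equation for AC50.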"}, "[17]": {"experiment": "Cell Viability - LYMP1-002 - Assay at 40 hr (AID 994)", "method_in_brief": "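Concentration-dependent ATP loss after 40 hr treatment at 37 C defined toxicity; AC50 values were obtained by fitting the standard Hill equation.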"}, "[18]": {"experiment": "qHTS assay for small molecule antagonists of peroxisome proliferator-activated receptor delta signaling (AID 588535; active = well fitted inhibition curve with a large enough effect in the signal ratio, with a control signal flat, not every such curve was filed as active; the % refers to the signal ratio;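 for max response: cells co-treated with a PPAR-delta agonist as stimulator during compound exposure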)", "details": "HEK293T PPARd-UAS-bla, beta-lactamase FRET ratio, 18 h; 460 nm channel", "method_in_brief": "(§1)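 Beta-lactamase reporter read-out (405 nm excitation, 460/530 nm emission) after CCF4 loading for 2 hrs at RT. HEK293T PPAR-delta-UAS-bla cells, 2% charcoal/dextran FBS, compounds for 18 hrs at 37 C. Hill fit gave IC50 and efficacy.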"}, "[19]": {"target": "Peroxisome proliferator-activated receptor delta (Homo sapiens) (UniProt Q03181)", "sequence (Q03181 whole entry, looked up)": "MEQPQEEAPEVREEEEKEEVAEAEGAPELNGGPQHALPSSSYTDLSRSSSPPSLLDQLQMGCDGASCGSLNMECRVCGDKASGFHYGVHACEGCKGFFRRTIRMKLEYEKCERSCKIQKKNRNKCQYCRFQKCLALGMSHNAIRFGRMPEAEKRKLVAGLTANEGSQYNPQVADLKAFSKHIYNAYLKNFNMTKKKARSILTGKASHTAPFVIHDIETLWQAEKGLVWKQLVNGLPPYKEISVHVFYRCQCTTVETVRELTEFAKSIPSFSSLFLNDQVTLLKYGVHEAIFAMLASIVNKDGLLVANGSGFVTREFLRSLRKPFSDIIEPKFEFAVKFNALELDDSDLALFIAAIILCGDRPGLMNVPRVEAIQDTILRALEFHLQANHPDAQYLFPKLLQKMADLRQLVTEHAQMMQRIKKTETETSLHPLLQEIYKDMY", "experiment": "qHTS assay for small molecule antagonists of peroxisome proliferator-activated receptor delta signaling (AID 588535)", "method_in_brief": "as §1"}, "[20]": {"target": "Vitamin D3 receptor (Homo sapiens) (UniProt P11473)", "sequence (P11473 whole entry, looked up)": "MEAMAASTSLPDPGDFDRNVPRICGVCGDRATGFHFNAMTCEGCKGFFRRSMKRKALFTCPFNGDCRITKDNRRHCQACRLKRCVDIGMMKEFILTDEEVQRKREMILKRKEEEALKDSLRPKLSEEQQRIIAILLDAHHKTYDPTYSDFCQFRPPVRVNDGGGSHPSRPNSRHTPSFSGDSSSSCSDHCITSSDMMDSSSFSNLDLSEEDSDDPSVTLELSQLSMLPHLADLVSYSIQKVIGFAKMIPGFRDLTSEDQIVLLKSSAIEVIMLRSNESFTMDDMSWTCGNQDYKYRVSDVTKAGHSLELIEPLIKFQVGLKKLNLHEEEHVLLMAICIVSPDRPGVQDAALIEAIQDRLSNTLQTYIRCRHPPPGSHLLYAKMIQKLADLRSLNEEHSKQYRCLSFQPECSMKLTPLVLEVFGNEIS", "experiment": "qHTS assay for small molecule antagonists of vitamin D receptor signaling (AID 588541; calls by dose curve)", "method_in_brief": "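VDR-UAS-bla HEK293T cells in 2% charcoal-stripped FBS were stimulated with 1-alpha,25-dihydroxyvitamin D3 (3 nM final) plus compound for 16 h at 37 C. The beta-lactamase CCF4 readout was normalized to 50 nM agonist and DMSO, and Hill fits gave IC50.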"}, "[21]": {"target": "Vitamin D3 receptor (Homo sapiens) (UniProt P11473)", "experiment": "qHTS assay for small molecule agonists of vitamin D receptor signaling (AID 588543; calls by dose curve)", "method_in_brief": "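VDR-UAS-bla HEK293T cells, 2000/well, 2% charcoal-stripped FBS; compound titration 16 h at 37 C; CCF4 beta-lactamase ratio read. Normalized to 50 nM 1-alpha,25-dihydroxyvitamin D3 (100%) and DMSO; Hill fit gives EC50, efficacy.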"}},
  "note": "Inconclusive results are not listed. The source made the active and inactive calls. Unless noted, calls come from the whole dose curve; as a rule, active = well fitted cell-killing curve with a large enough effect; inconclusive = small, poorly fitted or top-dose-only effect; inactive = flat fitted curve, though single readings scatter.",
  "data": [
    {"smiles": "CO[C@H]1/C=C/O[C@@]2(C)Oc3c(C)c(O)c4c(O)c(c(/C=N/N5CCN(C)CC5)c(O)c4c3C2=O)NC(=O)/C(C)=C\\C=C\\[C@H](C)[C@H](O)[C@@H](C)[C@@H](O)[C@@H](C)[C@H](OC(C)=O)[C@@H]1C", "values": [
      {"measurement": "outcome", "setting": "[1]", "result": "inactive"},
      {"measurement": "outcome", "setting": "[2]", "result": "inactive"},
      {"measurement": "outcome", "setting": "[3]", "result": "inactive"},
      {"measurement": "outcome", "setting": "[4]", "result": "inactive"},
      {"measurement": "outcome", "setting": "[5]", "result": "inactive"},
      {"measurement": "outcome", "setting": "[6]", "result": "inactive"},
      {"measurement": "outcome", "setting": "[7]", "result": "inactive"},
      {"measurement": "outcome", "setting": "[8]", "result": "inactive"},
      {"measurement": "outcome", "setting": "[9]", "result": "inactive"},
      {"measurement": "outcome", "setting": "[10]", "result": "inactive"},
      {"measurement": "outcome", "setting": "[11]", "result": "inactive"},
      {"measurement": "outcome", "setting": "[12]", "result": "inactive"},
      {"measurement": "outcome", "setting": "[13]", "result": "inactive"},
      {"measurement": "outcome", "setting": "[14]", "result": "inactive"},
      {"measurement": "outcome", "setting": "[15]", "result": "inactive"},
      {"measurement": "outcome", "setting": "[16]", "result": "inactive"},
      {"measurement": "outcome", "setting": "[17]", "result": "inactive"},
      {"measurement": "max response", "setting": "[18]", "result": 91.2, "unit": "%"},
      {"measurement": "outcome", "setting": "[19]", "result": "inactive"},
      {"measurement": "outcome", "setting": "[20]", "result": "inactive"},
      {"measurement": "outcome", "setting": "[21]", "result": "inactive"}
    ]}
  ]
}
